PubChem BioAssay (Tox21)
A number with no mark means an inactive call. Records with an inconclusive call do not appear. Entries that show only a call come without a potency. Activity calls are given as the source filed them. Unless noted, calls come from the whole dose curve; as a rule, active = well fitted curve in the direction sought with a large enough effect in the repeat runs; inconclusive = weak or mixed curves; inactive = no such curve, though single readings can be large; an effect the other way counts as inactive or inconclusive.

Experiments:
[1] = qHTS RealTime-Glo MT Cell Viability Assay in HEK293 cells - 24 hour (AID 1224886); note: top concentration of the series differs between compounds; nearly all actives have a fitted effect of over 50% in size
Outline: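 HEK293 cells were seeded at 600 cells/well together with NanoLuc luciferase and cell-permeant prosubstrate, preincubated 5 h at 37 C/5% CO2, then given compound in DMSO by pintool. Luminescence from viable-cell prosubstrate reduction was read repeatedly over 40 h.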

[2] = qHTS RealTime-Glo MT Cell Viability Assay in HEK293 cells - 8 hour (AID 1224887); note: top concentration of the series differs between compounds; nearly all actives have a fitted effect of over 50% in size
Outline: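 Real-time viability in HEK293: signal arises when living cells convert a prosubstrate for NanoLuc in the medium, so luminescence tracks viable cell number. Compound (23 nL, DMSO) added 5 h post-seeding; kinetic reads at 0–40 h, 37 C.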

[3] = A CellTox Green Cytotoxicity Assay to monitor cytotoxicity in HEK293 cells - 16 hour (AID 1224888); note: nearly all actives have a fitted effect of over 35% in size
Outline: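 Cells (HEK293, 600/well) and dye reagent are dispensed together. After 5 h at 37 C, 23 nL compound is pinned in. Plates stay at 37 C for 40 h with fluorescence read at 0h, 8h, 16h, 24h, 32h and 40h.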

[4] = A CellTox Green Cytotoxicity Assay to monitor cytotoxicity in HepG2 cells - 8 hour (AID 1224890); note: nearly all actives have a fitted effect of over 45% in size; note: potency is the fitted concentration of half-maximal effect
Outline: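 Cells and non-lytic dye reagent are dispensed together (600 HepG2 cells/well) and incubated 5 h before DMSO compound transfer. Kinetic fluorescence is then recorded in the same wells during 40 h at 37 C.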

[5] = qHTS assay to identify small molecule antagonists of the estrogen receptor alpha (ER-alpha) signaling pathway using the BG1 cell line in the presence of 0.1 nM 17-beta-estradiol - cell viability counter screen (AID 1259241); note: nearly all actives have a fitted effect of over 40% in size
Outline: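 VM7Luc4E2 cells (endogenous full-length ER-alpha, 4xERE-luciferase), cultured 5 days in charcoal-stripped serum, exposed to compounds with 0.1 nM 17beta-estradiol (final) for 22 hr at 37C. Viability read in same wells as live-cell protease fluorescence after 30 min.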

[6] = qHTS assay to identify small molecule antagonists of the androgen receptor (AR) signaling pathway using the MDA cell line in the presence of 0.5 nM R1881 - cell viability counter screen (AID 1259242); note: nearly all actives have a fitted effect of over 45% in size
Outline: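 Steps: plate MDA-kb2 cells, rest 5 hr at 37C without CO2; pin in compounds in DMSO; add R1881 to 0.5 nM final; incubate 16 hr; add CellTiter-Fluor, 30 min; read fluorescence.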

[7] = qHTS assay to identify small molecule HDAC inhibitors (AID 1259364);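 note: wild-type HCT-116 cells with endogenous class I/II HDAC activity; top concentration of the series differs between compounds; nearly all actives have a fitted effect of over 45% in size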
Outline: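 Cells (HCT-116, wild type) are seeded at 1,500 per well, incubated overnight, treated with compound in DMSO for 2 hr, then developed with HDAC-Glo I/II reagent for 30 min at room temperature.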

[8] = qHTS assay to identify small molecule HDAC inhibitors - cell viability counter screen (AID 1259365); note: series mostly up to about 92 µM; nearly all actives have a fitted effect of over 50% in size
Outline: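 Wild-type HCT-116 cells, 1,500/well, cultured overnight, then compound-treated 2 h at 37 C. Viability measured as ATP luminescence with CellTiter-Glo after 30 min at room temperature.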

[9] = qHTS assay to identify small molecule agonists of the sonic hedgehog signaling (Shh) pathway - cell viability counter screen (AID 1259366); note: nearly all actives have a fitted effect of over 50% in size
Outline: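 NIH/3T3-derived Gli1-Luc reporter cells, 2,000 per well, received compound after 4 h and were treated about 23 h at 37C. Viability measured in the same wells by CellTiter-Fluor fluorescence after 1 h.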

[10] = qHTS assay to identify small molecule antagonists of the sonic hedgehog signaling (Shh) pathway - cell viability counter screen (AID 1259367); note: nearly all actives have a fitted effect of over 55% in size
Outline: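 CellTiter-Fluor signal in conditioned medium-stimulated 3T3 Gli1-Luc cells, 23 hr compound exposure, 37C.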

[11] = qHTS assay to identify small molecule agonists of the sonic hedgehog signaling (Shh) pathway (AID 1259368; calls by dose curve;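 note: NIH/3T3-derived 3T3Gli1-Luc cells carrying a stable Gli1-driven firefly luciferase reporter; series mostly up to about 92 µM; nearly all actives have a fitted effect of over 15% in size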)
Outline: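 Cells of a mouse NIH/3T3 clone stably expressing luciferase under the Gli1 transcriptional response element are exposed to test chemicals for 24 hr at 37 C. Pathway activation is detected as a rise in luminescence.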

[12] = qHTS assay to identify small molecule antagonists of the sonic hedgehog signaling (Shh) pathway (AID 1259369; calls by dose curve; note: nearly all actives have a fitted effect of over 45% in size)
Outline: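 Cells are plated and held 4hr at 37 C, compounds (DMSO) are pinned in, conditioned medium is added to stimulate the pathway, and after 24hr luciferase reagent is added for 30min before luminescence is read.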

[13] = qHTS assay to identify small molecule agonists of the androgen receptor (AR) signaling pathway in the presence of an antagonist - cell viability counter screen (AID 1259379);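 note: MDA-kb2 human breast cancer cells carrying an MMTV luciferase reporter; series mostly up to about 92 µM; nearly all actives have a fitted effect of over 25% in size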
Outline: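 Cytotoxicity is assessed by CellTiter-Fluor in MDA-kb2 cells carrying an MMTV-driven luciferase reporter. Cells receive 3.0uM nilutamide plus compounds at 15 concentrations and incubate 16 hr at 37C without CO2 before fluorescence reading.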

[14] = qHTS assay to identify small molecule agonists of the estrogen receptor beta (ER-beta) signaling pathway - cell viability counter screen (AID 1259380); note: nearly all actives have a fitted effect of over 30% in size
Outline: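 Cytotoxicity is measured in parallel with the reporter screen: after 16 hr compound exposure at 37C and a 2 hr LiveBLAzer step, CellTiter-Glo is added to the same ER-beta-UAS-bla HEK293T wells and luminescence read after 30 min.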

[15] = qHTS RealTime-Glo MT Cell Viability Assay in HepG2 cells - 0 hour (AID 1224889); note: nearly all actives have a fitted effect of over 50% in size
Outline: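 HepG2 cells were seeded at 600 cells/well together with NanoLuc luciferase and a cell-permeant prosubstrate, preincubated 5 h at 37 C/5% CO2, then pin-dosed with compounds in DMSO. Nonlytic luminescence from viable cells was read at each time point.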

[16] = target: Estrogen receptor (Homo sapiens) (UniProt P03372); test: qHTS assay to identify small molecule antagonists of the estrogen receptor alpha (ER-alpha) signaling pathway using the BG1 cell line in the presence of 0.1 nM 17-beta-estradiol (AID 1259244); note: nearly all actives have a fitted effect of over 50% in size
Sequence of Estrogen receptor (Homo sapiens) (P03372 whole entry, looked up): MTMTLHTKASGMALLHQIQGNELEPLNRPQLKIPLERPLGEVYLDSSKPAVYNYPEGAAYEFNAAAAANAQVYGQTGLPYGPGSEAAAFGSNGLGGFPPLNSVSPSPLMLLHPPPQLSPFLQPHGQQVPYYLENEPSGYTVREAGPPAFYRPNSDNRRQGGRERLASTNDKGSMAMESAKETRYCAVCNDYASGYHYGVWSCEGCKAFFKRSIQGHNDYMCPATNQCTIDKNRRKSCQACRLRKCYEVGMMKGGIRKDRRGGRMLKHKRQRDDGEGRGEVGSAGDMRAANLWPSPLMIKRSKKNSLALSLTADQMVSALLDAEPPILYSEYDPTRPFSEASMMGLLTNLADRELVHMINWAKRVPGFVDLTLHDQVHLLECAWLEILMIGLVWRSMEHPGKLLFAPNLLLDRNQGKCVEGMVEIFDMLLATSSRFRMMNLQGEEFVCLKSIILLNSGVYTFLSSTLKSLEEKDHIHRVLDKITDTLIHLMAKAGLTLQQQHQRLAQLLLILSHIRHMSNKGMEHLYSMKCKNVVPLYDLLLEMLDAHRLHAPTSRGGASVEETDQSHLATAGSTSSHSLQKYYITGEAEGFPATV
Outline: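 Antagonist mode: compounds in DMSO are pinned onto VM7Luc4E2 reporter cells, 0.1 nM final 17beta-estradiol is added, and after 22 h at 37C luciferase luminescence is measured with ONE-Glo.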

[17] = target: Estrogen receptor beta (Homo sapiens) (UniProt Q92731); test: qHTS assay to identify small molecule agonists of the estrogen receptor beta (ER-beta) signaling pathway (AID 1259377; active = well fitted activation curve with a large enough effect in the signal ratio in the repeat runs, not every such curve was filed as active; the % refers to the signal ratio)
Sequence of Estrogen receptor beta (Homo sapiens) (Q92731 whole entry, looked up): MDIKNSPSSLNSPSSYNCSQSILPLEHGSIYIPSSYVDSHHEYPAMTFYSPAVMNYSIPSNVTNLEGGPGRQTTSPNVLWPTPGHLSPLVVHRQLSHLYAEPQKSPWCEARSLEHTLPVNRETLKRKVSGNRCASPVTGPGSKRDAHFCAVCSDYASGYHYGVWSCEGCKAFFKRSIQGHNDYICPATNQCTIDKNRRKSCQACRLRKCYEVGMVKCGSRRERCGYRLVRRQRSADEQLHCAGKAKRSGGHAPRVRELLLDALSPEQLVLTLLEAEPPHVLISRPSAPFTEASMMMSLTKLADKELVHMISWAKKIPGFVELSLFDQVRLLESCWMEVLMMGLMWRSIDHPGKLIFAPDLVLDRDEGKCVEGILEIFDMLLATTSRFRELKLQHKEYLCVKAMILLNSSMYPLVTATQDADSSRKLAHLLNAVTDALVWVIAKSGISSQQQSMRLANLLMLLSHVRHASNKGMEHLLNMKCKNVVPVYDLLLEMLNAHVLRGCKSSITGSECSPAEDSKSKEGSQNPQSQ
Outline: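 ER-beta-UAS-bla HEK293T cells in medium with 2% charcoal-stripped FBS were exposed to compounds for 16 h at 37C. Beta-lactamase reporter activity was read as fluorescence after 2 h with LiveBLAzer B/G FRET substrate at room temperature.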

[18] = target: Estrogen receptor beta (Homo sapiens) (UniProt Q92731); test: qHTS assay to identify small molecule antagonists of the estrogen receptor beta (ER-beta) signaling pathway (AID 1259378; active = well fitted inhibition curve with a large enough effect in the signal ratio in the repeat runs, not every such curve was filed as active; the % refers to the signal ratio)
Outline: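 Antagonist mode: compounds added to beta-lactamase reporter HEK293T ER-beta-UAS cells stimulated with E2 (1nM final), 16 hr at 37C. LiveBLAzer B/G FRET substrate, 2 hours room temperature, fluorescence read-out.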

[19] = qHTS assay to identify small molecule phospholipidosis (PLD) inducers (AID 1259344; active = well fitted curve in the direction sought with a large enough effect; an effect the other way counts as inactive or inconclusive)
Outline: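 Accumulated phospholipid, stained red by LipidTOX during 24 h compound treatment of HepG2 cells at 37 C, is quantified from images as pit number and intensity, normalised per cell using Hoechst-stained nuclei.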

[20] = target: Androgen receptor (Homo sapiens) (UniProt P10275); test: qHTS assay to identify small molecule antagonists of the androgen receptor (AR) signaling pathway using the MDA cell line in the presence of 0.5 nM R1881 (AID 1259243); note: nearly all actives have a fitted effect of over 50% in size
Sequence of Androgen receptor (Homo sapiens) (P10275 whole entry, looked up): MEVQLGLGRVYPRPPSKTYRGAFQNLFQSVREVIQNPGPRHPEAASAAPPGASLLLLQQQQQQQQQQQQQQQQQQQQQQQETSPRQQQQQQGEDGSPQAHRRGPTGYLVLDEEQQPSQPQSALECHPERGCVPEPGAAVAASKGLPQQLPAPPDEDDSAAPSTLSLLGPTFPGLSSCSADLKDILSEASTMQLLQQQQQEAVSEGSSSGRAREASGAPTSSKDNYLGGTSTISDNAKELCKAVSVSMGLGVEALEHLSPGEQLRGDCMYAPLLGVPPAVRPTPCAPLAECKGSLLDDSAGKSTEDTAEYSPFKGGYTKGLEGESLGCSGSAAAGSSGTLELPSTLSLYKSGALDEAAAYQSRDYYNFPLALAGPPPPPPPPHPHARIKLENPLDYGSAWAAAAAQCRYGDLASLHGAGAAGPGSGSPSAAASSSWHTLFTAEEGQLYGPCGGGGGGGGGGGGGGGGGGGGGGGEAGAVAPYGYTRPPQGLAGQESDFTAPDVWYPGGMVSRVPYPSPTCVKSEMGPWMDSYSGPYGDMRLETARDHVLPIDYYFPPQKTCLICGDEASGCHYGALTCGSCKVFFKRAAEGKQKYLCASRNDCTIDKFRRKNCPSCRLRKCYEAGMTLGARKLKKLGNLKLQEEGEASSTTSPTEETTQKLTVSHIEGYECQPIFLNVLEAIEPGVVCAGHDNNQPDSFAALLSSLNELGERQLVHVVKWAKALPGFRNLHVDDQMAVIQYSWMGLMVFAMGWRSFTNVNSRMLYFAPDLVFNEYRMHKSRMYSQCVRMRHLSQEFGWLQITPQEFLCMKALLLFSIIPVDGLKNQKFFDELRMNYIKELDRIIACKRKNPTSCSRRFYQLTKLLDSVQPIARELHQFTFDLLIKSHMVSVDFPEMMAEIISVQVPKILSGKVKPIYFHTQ
Outline: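 Stably transfected MDA-kb2 cells express luciferase from an MMTV promoter bearing both AR and GR response elements. Compounds plus 0.5 nM R1881 (final) were incubated 16 hr at 37C without CO2, then luminescence measured.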

| Structure (SMILES) | Potency [1] | Potency [2] | Potency [3] | Potency [4] | Potency [5] | Potency [6] | Potency [7] | outcome [8] | Potency [9] | Potency [10] | outcome [11] | Potency [12] | Potency [13] | outcome [14] | Potency [15] | Potency [16] | Potency [17] | outcome [18] | outcome [19] | outcome [20] |
| --- | --- | --- | --- | --- | --- | --- | --- | --- | --- | --- | --- | --- | --- | --- | --- | --- | --- | --- | --- | --- |
| OC[C@@H](O)[C@H](O)[C@@H](O)[C@@H](O)CO | inactive | inactive | inactive | inactive | inactive | inactive | inactive | inactive | inactive | inactive | inactive | inactive | inactive | inactive | – | – | – | – | – | – |
| COC(/C=C(\C)CCC=C(C)C)OC | inactive | inactive | – | inactive | inactive | inactive | inactive | inactive | inactive | – | inactive | inactive | inactive | inactive | inactive | inactive | inactive | inactive | – | – |
| Cc1oc(=O)oc1CN1CCN(c2cc3c(cc2F)c(=O)c(C(=O)O)c2n3C(C)S2)CC1 (stereo not given) | inactive | inactive | inactive | 535 nM (active) | inactive | inactive | inactive | inactive | inactive | inactive | – | – | inactive | – | – | – | inactive | – | inactive | – |
| CC(C)c1ccccc1O | inactive | inactive | inactive | inactive | inactive | inactive | inactive | inactive | inactive | inactive | inactive | – | inactive | inactive | – | – | inactive | inactive | – | – |
| CC(C)COC(=O)CCCCC(=O)OCC(C)C | inactive | inactive | inactive | inactive | inactive | inactive | inactive | inactive | inactive | inactive | – | – | inactive | inactive | – | – | – | – | – | – |
| C=CCOCC(O)CCl (stereo not given) | inactive | inactive | inactive | inactive | inactive | inactive | inactive | inactive | inactive | inactive | inactive | inactive | inactive | – | – | inactive | inactive | inactive | – | inactive |
| CCC1COC(=O)O1 (stereo not given) | inactive | inactive | inactive | inactive | inactive | inactive | inactive | inactive | inactive | – | inactive | inactive | inactive | inactive | – | inactive | – | – | – | – |
| F[Si-2](F)(F)(F)(F)F | inactive | inactive | inactive | inactive | inactive | inactive | inactive | inactive | inactive | inactive | inactive | inactive | inactive | inactive | – | inactive | inactive | inactive | inactive | – |
| O=S1(=O)CCCC1 | inactive | inactive | inactive | inactive | inactive | inactive | inactive | inactive | inactive | inactive | inactive | inactive | inactive | inactive | – | inactive | inactive | – | – | – |
| CCCC(C)CC (stereo not given) | inactive | inactive | inactive | inactive | inactive | inactive | inactive | inactive | inactive | inactive | inactive | inactive | inactive | inactive | – | – | inactive | inactive | – | – |
| OCCCCCCCl | inactive | inactive | inactive | – | inactive | inactive | inactive | inactive | inactive | inactive | inactive | – | inactive | inactive | – | inactive | inactive | inactive | – | – |
| CCC(C)(C)C1CCC(=O)CC1 | inactive | inactive | inactive | inactive | inactive | inactive | inactive | inactive | inactive | inactive | inactive | inactive | inactive | inactive | – | – | – | – | – | inactive |
| CC(C)(C)NCCO | inactive | inactive | inactive | inactive | inactive | inactive | inactive | inactive | inactive | inactive | inactive | inactive | inactive | inactive | – | inactive | inactive | inactive | – | – |
| CC(C)CCO | inactive | inactive | inactive | inactive | inactive | inactive | inactive | inactive | inactive | inactive | inactive | inactive | inactive | – | – | inactive | inactive | inactive | – | – |
| CC(=O)OCC(=O)[C@@]1(O)[C@H](OC(C)=O)C[C@H]2[C@@H]3CCC4=CC(=O)C=C[C@]4(C)[C@@]3(F)[C@@H](O)C[C@@]21C | inactive | inactive | inactive | inactive | inactive | inactive | inactive | inactive | inactive | – | inactive | inactive | inactive | inactive | – | inactive | – | – | inactive | – |
| COC(=O)CCC(=O)O | inactive | inactive | inactive | – | inactive | inactive | inactive | inactive | inactive | inactive | inactive | inactive | inactive | inactive | – | inactive | inactive | inactive | – | – |
